Where “and” joins values, the source holds several entries; their conditions need not be identical. Identical values can stand only once. Inconclusive results are not listed. Entries that show only a call come without a potency. Some structures have more than one record in an assay (separate samples or runs), and their calls can disagree. Calls of active or inactive are those of the source. Unless noted, calls come from the whole dose curve; as a rule, active = well fitted curve in the direction sought with a large enough effect in the repeat runs; inconclusive = weak or mixed curves; inactive = no such curve, though single readings can be large; an effect the other way counts as inactive or inconclusive.
Legend:
[1] = qHTS assay to identify small molecule antagonists of the retinoid acid receptor (RAR) signaling pathway - cell viability counter screen (AID 1159551); note: nearly all actives have a fitted effect of over 35% in size; note: potency is the fitted concentration of half-maximal effect
How it was run: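 Retinol-stimulated (1 uM final) C3RL4 cells, compound 6 h, 37 C; readout CellTiter-Glo luminescence (ATP) after 30 min RT incubation.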

[2] = qHTS assay to identify small molecule antagonists of the estrogen related receptor (ERR) signaling pathway from Tox21 library - cell viability counter screen (AID 1224834); note: nearly all actives have a fitted effect of over 30% in size; note: potency is the fitted concentration of half-maximal effect
How it was run: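 After 17.5 h of compound exposure at 37 C, ERR cells are incubated with CellTiter-Fluor for 30 min and fluorescence intensity serves as the viability measure.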

[3] = target: Luciferin 4-monooxygenase (Photinus pyralis) (UniProt P08659); assay: qHTS assay to identify small molecule inhibitors of firefly luciferase (AID 1224835); note: series mostly up to about 120 µM; nearly all actives have a fitted effect of over 25% in size
Luciferin 4-monooxygenase (Photinus pyralis), sequence (P08659 whole entry, looked up): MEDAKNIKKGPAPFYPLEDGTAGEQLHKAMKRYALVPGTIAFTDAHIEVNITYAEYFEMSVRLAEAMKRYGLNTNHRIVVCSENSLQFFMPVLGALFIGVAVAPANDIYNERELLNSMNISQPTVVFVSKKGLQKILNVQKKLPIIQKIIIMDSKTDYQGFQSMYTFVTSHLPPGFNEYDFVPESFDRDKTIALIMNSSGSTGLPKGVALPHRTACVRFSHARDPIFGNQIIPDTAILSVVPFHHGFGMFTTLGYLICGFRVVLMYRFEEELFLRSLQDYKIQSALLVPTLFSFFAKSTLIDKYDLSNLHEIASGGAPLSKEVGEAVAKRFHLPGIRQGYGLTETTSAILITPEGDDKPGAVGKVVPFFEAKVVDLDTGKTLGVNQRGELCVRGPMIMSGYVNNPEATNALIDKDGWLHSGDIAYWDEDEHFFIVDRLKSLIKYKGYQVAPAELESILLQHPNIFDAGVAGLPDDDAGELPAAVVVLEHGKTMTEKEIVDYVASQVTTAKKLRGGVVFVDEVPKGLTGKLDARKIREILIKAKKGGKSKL
How it was run: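 Inhibition of purified Photinus luciferase is measured by luminescence. Substrate levels (D-luciferin, ATP) sit at their KM values. Each compound is tested in a concentration series.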

[4] = qHTS assay to identify small molecule agonists of the constitutive androstane receptor (CAR) signaling pathway - cell viability counter screen (AID 1224836); note: nearly all actives have a fitted effect of over 45% in size; note: potency is the fitted concentration of half-maximal effect
How it was run: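 23 h treatment, 37 C, 5% CO2. Cell line: HepG2 stably expressing hCAR with a CYP2B6-2.2kb construct. Co-treatment: PK11195, 0.75 uM final. Read-out: CellTiter-Fluor fluorescence intensity.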

[5] = qHTS assay to identify small molecule antagonists of the constitutive androstane receptor (CAR) signaling pathway - cell viability counter screen (AID 1224837); note: nearly all actives have a fitted effect of over 45% in size; note: potency is the fitted concentration of half-maximal effect
How it was run: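 Counter screen run in HepG2-CYP2B6-hCAR cells: 4 hr settle, compound titration (15 concentrations) with 50 nM CITCO, 23 hr at 37 C/5% CO2, CellTiter-Fluor fluorescence.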

[6] = qHTS assay to identify small molecule antagonists of the estrogen related receptor signaling pathway with the pleiotropic PPARgamma coactivator (PGC) from Tox21 10K library - cell viability counter screen (AID 1224840; active = well fitted cell-killing curve with a large enough effect in the repeat runs, not every such curve was filed as active; note: nearly all actives have a fitted effect of over 40% in size; note: potency is the fitted concentration of half-maximal effect)
How it was run: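 Following seeding of 2,000 PGC/ERR cells/well and 6 hours' incubation, test compounds were delivered in DMSO. The plates then sat 17.5 hours at 37 C before a fluorogenic live-cell protease reagent (CellTiter-Fluor) was read after 30 min.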

[7] = qHTS assay to identify small molecule antagonists of the retinoic acid receptor (RAR) signaling pathway (AID 1159552; note: nearly all actives have a fitted effect of over 50% in size; note: potency is the fitted concentration of half-maximal effect)
How it was run: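 Test chemicals and DMSO controls were pin-transferred onto C3RL4 cells a day after seeding; retinol (1 uM final) followed at once. Luminescent reporter output was quantified after 6 hr of co-incubation and 30 min with detection reagent.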

[8] = target: Nuclear receptor subfamily 1 group I member 3 (Homo sapiens) (UniProt Q14994); assay: qHTS assay to identify small molecule antagonists of the constitutive androstane receptor (CAR) signaling pathway (AID 1224838);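 note: HepG2 cells stably expressing hCAR with CYP2B6 luciferase reporter stimulated by CITCO; nearly all actives have a fitted effect of over 40% in size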; note: potency is the fitted concentration of half-maximal effect
Nuclear receptor subfamily 1 group I member 3 (Homo sapiens), sequence (Q14994 whole entry, looked up): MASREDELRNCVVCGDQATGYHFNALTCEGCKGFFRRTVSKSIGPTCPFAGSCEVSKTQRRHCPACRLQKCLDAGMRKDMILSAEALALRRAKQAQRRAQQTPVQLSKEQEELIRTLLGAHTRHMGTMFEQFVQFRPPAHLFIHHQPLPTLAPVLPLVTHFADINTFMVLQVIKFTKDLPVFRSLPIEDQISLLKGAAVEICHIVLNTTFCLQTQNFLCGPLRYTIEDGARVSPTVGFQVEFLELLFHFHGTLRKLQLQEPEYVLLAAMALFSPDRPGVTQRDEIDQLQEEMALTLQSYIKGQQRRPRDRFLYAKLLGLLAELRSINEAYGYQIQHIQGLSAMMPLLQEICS
How it was run: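 Cell line: HepG2 double-stable for hCAR and CYP2B6-2.2kb reporter. Agonist: CITCO, 50 nM final. Compounds: 15 concentrations, 24 h, 37 C. Detection: ONE-Glo luminescence.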

[9] = target: Nuclear receptor subfamily 1 group I member 3 (Homo sapiens) (UniProt Q14994); assay: qHTS assay to identify small molecule agonists of the constitutive androstane receptor (CAR) signaling pathway (AID 1224839); note: nearly all actives have a fitted effect of over 15% in size; note: potency is the fitted concentration of half-maximal effect
How it was run: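 Compounds tested at 15 concentrations on HepG2 cells stably harbouring hCAR and CYP2B6-2.2kb reporter constructs, co-treated with PK11195 (0.75 uM final), 24 h at 37 C; luminescent reporter signal quantified.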

[10] = target: Thyrotropin receptor (Homo sapiens) (UniProt P16473); assay: qHTS assay to identify small molecule agonists of the thyroid stimulating hormone receptor (TSHR) signaling pathway (AID 1224843; calls by dose curve; note: nearly all actives have a fitted effect of over 45% in size; note: potency is the fitted concentration of half-maximal effect)
Thyrotropin receptor (Homo sapiens), sequence (P16473 whole entry, looked up): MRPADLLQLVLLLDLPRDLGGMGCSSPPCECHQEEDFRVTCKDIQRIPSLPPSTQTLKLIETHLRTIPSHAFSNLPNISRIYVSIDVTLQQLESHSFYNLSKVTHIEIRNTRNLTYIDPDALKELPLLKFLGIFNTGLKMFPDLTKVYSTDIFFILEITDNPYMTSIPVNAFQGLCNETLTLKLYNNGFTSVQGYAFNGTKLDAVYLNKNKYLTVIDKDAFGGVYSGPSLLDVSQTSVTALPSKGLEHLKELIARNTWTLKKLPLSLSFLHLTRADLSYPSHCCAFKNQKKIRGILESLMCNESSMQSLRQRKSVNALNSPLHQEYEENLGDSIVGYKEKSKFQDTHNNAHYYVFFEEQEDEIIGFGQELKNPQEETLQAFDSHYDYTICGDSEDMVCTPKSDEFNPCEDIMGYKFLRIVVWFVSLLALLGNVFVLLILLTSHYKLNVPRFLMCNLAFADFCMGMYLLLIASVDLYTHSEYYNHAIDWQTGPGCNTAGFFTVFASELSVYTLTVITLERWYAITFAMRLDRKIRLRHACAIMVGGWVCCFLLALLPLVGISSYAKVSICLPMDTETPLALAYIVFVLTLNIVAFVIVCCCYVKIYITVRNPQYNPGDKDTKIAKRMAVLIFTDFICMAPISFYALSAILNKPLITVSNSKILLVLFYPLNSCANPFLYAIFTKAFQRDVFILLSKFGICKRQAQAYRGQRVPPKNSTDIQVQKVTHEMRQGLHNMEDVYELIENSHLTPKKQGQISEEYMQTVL
How it was run: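 HEK293 cells stably bearing the thyrotropin receptor were plated at 800 cells/well and challenged with compound (30 min, RT). Accumulated cAMP was quantified via cAMP-d2 competing for cryptate-tagged antibody.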

[11] = qHTS assay to identify small molecule agonists of the retinoic acid receptor (RAR) signaling pathway (AID 1159553)
How it was run: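 Reporter readout comes from luciferase under RARE control in C3RL4 cells; compound exposure lasts 6 hr at 37 C in 5% CO2, and luminescence is recorded following a 30 min room-temperature incubation with reagent.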

[12] = qHTS assay to identify small molecule antagonists of the estrogen related receptor signaling pathway with the pleiotropic PPARgamma coactivator (PGC) from Tox21 10K library (AID 1224841; call rule not given here; note: actives are mostly falling curves and most rising ones were filed inactive; nearly all actives have a fitted effect of over 50% in size; note: potency is the fitted concentration of half-maximal effect)
How it was run: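 qHTS antagonist format: PGC/ERR cells, 2k/well, compound in DMSO by pin transfer after 6 h attachment, 18 h treatment at 37 C, One-Glo luminescence read at 30 min.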

[13] = qHTS assay to identify small molecule agonists of the estrogen related receptor signaling pathway with the pleiotropic PPARgamma coactivator (PGC) from Tox21 10K library (AID 1224842); note: nearly all actives have a fitted effect of over 15% in size
How it was run: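 Luminescence from One-Glo (30 min, room temperature) measured after PGC/ERR cells had 18 h at 37 C with pinned compound (23 nL in DMSO). Cells had been seeded at 2,000 per well and pre-incubated 6 h.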

[14] = qHTS assay to identify small molecule antagonists of the estrogen related receptor signaling pathway with the pleiotropic PPARgamma coactivator (PGC) cell viability counter screen (AID 1224822; note: series mostly up to about 46 µM)
How it was run: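 PGC/ERR cells were plated at 2,000 per well and allowed 6 h to settle before compound addition. Following 17.5 h at 37 C, CellTiter-Fluor reagent was added and fluorescence was read 30 min later.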

[15] = qHTS assay to identify small molecule antagonists of the estrogen related receptor (ERR) signaling pathway (AID 1224819; note: potency is the fitted concentration of half-maximal effect; nearly all actives have a fitted effect of over 50% in size)
How it was run: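 Luminescence readout (One-Glo, 30 min, RT) of ERR cell line after 18 h compound exposure at 37 C; cells seeded 2,000/well, pre-incubated 6 h, compounds pinned from DMSO stocks.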

[16] = qHTS assay to identify small molecule agonists of the estrogen related receptor (ERR) signaling pathway (AID 1224820)
How it was run: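 ERR reporter cells (NTP line) plated 2,000/well, incubated 6 h at 37 C/5% CO2, then pinned with compounds in DMSO and held 18 h at 37 C. One-Glo added; luminescence read after 30 min at room temperature.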

[17] = system: estrogen-related receptor alpha (ERRalpha) with PGC-1alpha coactivator, human; assay: qHTS assay to identify small molecule antagonists of the estrogen related receptor signaling pathway with the pleiotropic PPARgamma coactivator (PGC) (AID 1224821; calls by dose curve; note: potency is the fitted concentration of half-maximal effect; nearly all actives have a fitted effect of over 50% in size)
How it was run: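 Cells engineered for PGC/ERR signalling (line from NTP) were plated 6 h at 37 C/5% CO2, then exposed to DMSO-dissolved compound for 18 h at 37 C. Luciferase activity was read by One-Glo luminescence after 30 min at room temperature.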

[18] = qHTS assay to identify small molecule agonists of the estrogen related receptor signaling pathway with the pleiotropic PPARgamma coactivator (PGC) (AID 1224823)
How it was run: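 PGC/ERR reporter cells were seeded, rested 6 h at 37 C/5% CO2, then exposed to compounds in DMSO by pin transfer for 18 h at 37 C. Luciferase activity was read as luminescence after One-Glo reagent and 30 min at room temperature.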

## CC(C)[C@H](C(=O)O[C@H](C#N)c1cccc(Oc2ccccc2)c1)c1ccc(Cl)cc1
[1]
  Potency: inactive
[2]
  Potency: inactive
[3]
  Potency: inactive
[4]
  Potency: inactive
[5]
  Potency: inactive
[6]
  Potency: inactive

## NC(=O)CCl
[1]
  Potency: inactive
[7]
  Potency: inactive
[3]
  Potency: inactive
[4]
  Potency: inactive
[5]
  Potency: inactive
[8]
  Potency: inactive
[9]
  Potency: inactive
[6]
  Potency: inactive
[10]
  Potency: inactive

## C[C@@H]1O[C@@H](O[C@@H]2C=C3CC[C@@H]4[C@H](CC[C@]5(C)[C@@H](c6ccc(=O)oc6)CC[C@]45O)[C@@]3(C)CC2)[C@H](O)[C@H](O)[C@H]1O
[1]
  Potency: inactive
[11]
  Potency: inactive
[2]
  Potency: 0.0298 µM (active)
[3]
  Potency: inactive
[4]
  Potency: 0.119 µM (active)
[8]
  Potency: 0.0841 µM (active)
[9]
  Potency: inactive
[12]
  Potency: 0.0237 µM (active)
[13]
  Potency: inactive

## CCCCCCCCCCCCCCCCCCn1cc[n+](C)c1
[1]
  Potency: 48.3 µM (active)
[7]
  Potency: 21.6 µM (active)
[2]
  Potency: 27.1 µM (active)
[3]
  Potency: inactive
[4]
  Potency: 24.2 µM (active)
[5]
  Potency: 17.1 µM (active)
[9]
  Potency: inactive
[6]
  Potency: 30.5 µM (active)
[12]
  Potency: 24.2 µM (active)
[13]
  Potency: inactive
[10]
  Potency: inactive

## O=C(CCl)C(Cl)Cl
[1]
  Potency: inactive
[2]
  Potency: 27.6 µM (active)
[3]
  Potency: inactive
[4]
  Potency: 21.9 µM (active)
[8]
  Potency: 13.8 µM (active)
[9]
  Potency: inactive
[6]
  Potency: 24.6 µM (active)
[12]
  Potency: 61.7 µM (active)
[13]
  Potency: inactive

## S=C=Nc1cccc2ccccc12
[1]
  Potency: inactive
[7]
  Potency: inactive
[2]
  Potency: 67.9 µM (active)
[3]
  Potency: inactive
[4]
  Potency: 67.9 µM (active)
[6]
  Potency: inactive
[13]
  Potency: inactive

## CCOP(=S)(OCC)SCS(=O)(=O)C(C)(C)C
[1]
  Potency: inactive
[7]
  Potency: inactive
[2]
  Potency: inactive
[3]
  Potency: inactive
[4]
  Potency: inactive
[5]
  Potency: inactive
[6]
  Potency: inactive
[10]
  Potency: inactive

## CC(=O)[O-].[Tl+]
[1]
  Potency: inactive
[2]
  Potency: 61.5 µM (active)
[4]
  Potency: inactive
[5]
  Potency: inactive
[6]
  Potency: inactive

## CC(C)N1C(=O)N(c2ccccc2)CSC1=NC(C)(C)C
[1]
  Potency: inactive
[3]
  Potency: inactive
[5]
  Potency: inactive
[8]
  Potency: inactive
[9]
  Potency: 24.3 µM (active)
[13]
  Potency: inactive
[10]
  Potency: inactive

## CCCOCC(=Nc1ccc(Cl)cc1C(F)(F)F)n1ccnc1
[11]
  Potency: inactive
[2]
  Potency: 54.4 µM (active)
[3]
  Potency: inactive
[8]
  Potency: inactive
[9]
  Potency: 48.5 µM (active)
[10]
  Potency: 54.4 µM (active)

## Clc1ccc(CO/N=C(\Cn2ccnc2)c2ccc(Cl)cc2Cl)c(Cl)c1
[2]
  Potency: 26.6 µM (active)
[3]
  Potency: inactive
[5]
  Potency: inactive
[8]
  Potency: inactive

## CNC(C)Cc1ccc2c(c1)OCO2 (stereo not given)
[1]
  Potency: inactive
[2]
  Potency: inactive
[3]
  Potency: inactive
[4]
  Potency: inactive
[8]
  Potency: inactive
[9]
  Potency: inactive
[6]
  Potency: inactive
[10]
  Potency: inactive

## c1ccc2c(c1)OCC(C1=NCCN1)O2 (stereo not given)
[14]
  Potency: inactive
[2]
  Potency: 21.1 µM (active)
[3]
  Potency: inactive
[4]
  Potency: 23.7 µM (active)
[5]
  Potency: 29.8 µM (active)
[8]
  Potency: 21.1 µM (active)
[9]
  Potency: inactive
[6]
  Potency: 21.1 µM (active)
[10]
  Potency: 15 µM (active)

## Nc1ccc(Cc2ccc(N)c(Cl)c2)cc1Cl
[8]
  Potency: inactive
[9]
  Potency: 16.7 µM (active)
[12]
  Potency: 13.2 µM (active)
[13]
  Potency: inactive
[10]
  Potency: inactive

## CC(=O)O[C@H]1CC[C@@]2(C)C(=CC[C@@H]3[C@@H]2CC[C@]2(C)C(=O)CC[C@@H]32)C1
[7]
  Potency: inactive
[3]
  Potency: inactive
[4]
  Potency: inactive
[5]
  Potency: inactive
[9]
  Potency: inactive
[6]
  Potency: inactive
[10]
  Potency: inactive

## O=c1[nH]c2ccccc2n1C1CCN(CCCC(c2ccc(F)cc2)c2ccc(F)cc2)CC1
[7]
  Potency: 61.1 µM (active)
[11]
  Potency: inactive
[15]
  Potency: 11.9 µM (active)
[16]
  outcome: inactive
[17]
  Potency: 16.2 µM (active)
[18]
  outcome: inactive
[2]
  Potency: 30.6 µM (active) and 26.6 µM (active)
[3]
  Potency: inactive
[4]
  Potency: 54.5 µM (active)
[5]
  Potency: 54.5 µM (active)
[6]
  Potency: 24.3 µM (active) and inactive
[12]
  Potency: 27.3 µM (active) and 26.6 µM (active)
[13]
  Potency: inactive
[10]
  Potency: inactive

## CN(C)CCc1c[nH]c2cccc(O)c12
[1]
  Potency: inactive
[2]
  Potency: inactive
[3]
  Potency: inactive
[4]
  Potency: inactive
[6]
  Potency: inactive

## CCc1cc(C)cc(CC)c1-c1c(OC(=O)C(C)(C)C)n2n(c1=O)CCOCC2
[1]
  Potency: inactive
[3]
  Potency: inactive
[4]
  Potency: inactive
[6]
  Potency: inactive
[12]
  Potency: 8.63 µM (active)
[13]
  Potency: inactive
[10]
  Potency: inactive

## ClC1=C(Cl)[C@]2(Cl)[C@@H]3[C@@H](Cl)[C@@H](Cl)C[C@@H]3[C@@]1(Cl)C2(Cl)Cl
[1]
  Potency: inactive
[2]
  Potency: inactive
[3]
  Potency: inactive
[5]
  Potency: inactive
[9]
  Potency: inactive
[6]
  Potency: inactive
[12]
  Potency: inactive
[13]
  Potency: inactive

## CCCCCCCCCCCCCCC(Br)C(=O)O (stereo not given)
[7]
  Potency: inactive
[11]
  Potency: inactive
[2]
  Potency: inactive
[4]
  Potency: inactive
[5]
  Potency: inactive
[8]
  Potency: inactive
[9]
  Potency: inactive
[6]
  Potency: inactive

## CC(C)OC(=S)S
[2]
  Potency: inactive
[3]
  Potency: inactive
[4]
  Potency: inactive

From PubChem BioAssay (Tox21)
